NadD inh: NadD (S. aureus) enzyme inhibition; purified NadD enzyme, colorimetric absorbance read-out; inhibition, % at 20 µM; actives 0.78% (n = 360,000); in the data active = inhibition above about 26%
DSG3 Ab inh: human desmoglein-3 autoantibody binding inhibition. P32926. DSG3-coupled beads, scFv-anti-DSG3-GFP binding, flow cytometry; hits give low values. actives 0.48% (n = 310,000). AID 588358. binding (percent of control), % at 10 µM;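 active = binding more than 3 SD below its plate's average and above zero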;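 note: hits lower antibody fragment binding to DSG3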
Target sequence (P32926 whole entry, looked up, the tested form may be a part): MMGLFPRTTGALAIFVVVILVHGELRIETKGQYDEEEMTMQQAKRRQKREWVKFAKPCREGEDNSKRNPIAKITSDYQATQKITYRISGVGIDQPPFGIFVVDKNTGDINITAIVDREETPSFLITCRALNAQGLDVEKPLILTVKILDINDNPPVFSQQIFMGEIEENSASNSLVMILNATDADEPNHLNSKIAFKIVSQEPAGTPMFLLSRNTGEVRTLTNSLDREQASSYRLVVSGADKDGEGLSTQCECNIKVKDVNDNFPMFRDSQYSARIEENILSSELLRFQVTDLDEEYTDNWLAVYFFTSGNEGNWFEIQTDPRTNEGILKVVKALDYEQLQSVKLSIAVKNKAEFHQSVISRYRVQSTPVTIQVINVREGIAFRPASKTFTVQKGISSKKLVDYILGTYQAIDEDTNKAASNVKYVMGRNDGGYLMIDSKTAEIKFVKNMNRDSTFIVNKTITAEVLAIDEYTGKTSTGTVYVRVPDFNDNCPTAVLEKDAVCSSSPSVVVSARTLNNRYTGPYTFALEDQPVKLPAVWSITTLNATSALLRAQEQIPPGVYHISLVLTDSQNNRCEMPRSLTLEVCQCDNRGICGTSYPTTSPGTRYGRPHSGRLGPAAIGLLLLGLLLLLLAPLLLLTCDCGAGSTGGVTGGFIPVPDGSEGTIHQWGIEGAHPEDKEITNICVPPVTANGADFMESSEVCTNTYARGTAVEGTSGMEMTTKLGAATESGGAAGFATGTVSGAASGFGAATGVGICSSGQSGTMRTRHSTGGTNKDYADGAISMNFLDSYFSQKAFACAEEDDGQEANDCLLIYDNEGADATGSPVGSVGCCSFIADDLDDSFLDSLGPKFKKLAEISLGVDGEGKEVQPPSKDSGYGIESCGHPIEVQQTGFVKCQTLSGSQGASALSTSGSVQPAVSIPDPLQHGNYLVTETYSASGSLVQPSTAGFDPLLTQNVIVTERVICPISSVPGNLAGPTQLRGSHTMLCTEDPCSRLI
MsrA inhibitor: inhibits bovine methionine sulfoxide reductase A; purified bovine MsrA, absorbance read-out; inhibition, % at 15.5 µM; actives 0.75% (n = 360,000); AID 651718; in the data active = inhibition above about 4.5%;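 note: 0% = vehicle wells with enzyme and 100% = reference inhibitor wells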
bovine MsrA act: activators of bovine methionine sulfoxide reductase A; activation, % at 10.6 µM; AID 602163; purified bovine MsrA, absorbance read-out; actives 0.3% (n = 360,000); in the data active = activation above about 7.5%;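 note: 0% = vehicle and 100% = reference activator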
rCAG RNA binder: molecules binding r(CAG) RNA repeats | r(CAG) RNA repeat, TO-PRO-1 dye displacement fluorescence | inhibition, % at 3 µM | actives 1.3% (n = 370,000);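 active = inhibition above the plate cutoff, the mean of all test compounds on that plate plus 3 SD, cut at about 35% in these data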;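 note: 0% = DMSO alone and 100% = 100 µM mitoxantrone as full dye displacement; higher means more dye released from RNA so lower well fluorescence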
DAGLB inhibitor: diacylglycerol lipase beta (human) inhibition. inhibition, % at 5.17 µM. HEK293T DAGLB membrane lysate, EnzChek fluorogenic substrate. AID 504411. Q8NCG7. actives 0.059% (n = 340,000); in the data active = inhibition above about 34%;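 note: 0% = enzyme with vehicle and 100% = wells lacking enzyme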
rCAG binder conf: r(CAG) RNA repeat binding, confirmation; shares compounds with rCAG RNA binder; TO-PRO-1 dye displacement fluorescence; actives 70% (n = 4,300); AID 652065; inhibition, % at 3 µM;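 active = inhibition above a per-plate cutoff, the mean inhibition of sample wells plus 3 SD, cut at about 35% in these data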;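 note: loss of TO-PRO-1 fluorescence as compound displaces dye from 1x1 AA loop RNA; 0% = DMSO only wells and 100% = 100 µM mitoxantrone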
DNA CAG counter: disrupts DNA CAG TO-PRO-1 complex, flagging rCAG hits. shares compounds with rCAG RNA binder. d(CAG) DNA oligo TO-PRO-1 dye displacement, fluorescence. inhibition, % at 3 µM. actives 94% (n = 4,300). AID 652068;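 active = inhibition above its plate's cutoff, the mean test-well inhibition plus 3 SD, cut at about 4.8% in these data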;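 note: 0% = DNA dye mix with DMSO and 100% = 100 µM mitoxantrone; hits displace the dye from DNA and so lower well fluorescence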
* = called active by the depositor; x = no result given; ! = a repeat was not active. Sampled rows, rich in hits. Any-hit rate of the full collection: about 3.2%.

SMILES | NadD inh | DSG3 Ab inh | MsrA inhibitor | bovine MsrA act | rCAG RNA binder | DAGLB inhibitor | rCAG binder conf | DNA CAG counter
Cc1ccc(S(=O)(=O)NN=C(c2ccccc2)c2cccs2)cc1 | -6 | 104 | 3 | -2 | 36* | 1 | 19 | 6.7*
CCOc1ccc(NC(=O)c2ccc(CNc3c(NC4CCCCC4)c(=O)c3=O)cc2)cc1 | 24 | 96 | -2 | -2 | 6 | 3 | x | x
O=C(O)c1cc(N/N=C/C(Cl)=C/c2ccccc2)ccc1Cl | -8 | 104 | 2 | -10 | 57* | 4 | 45* | 18*
COC(=O)C1=CN(c2ccc(Oc3ccccc3)cc2)C(N)=C(C#N)C1c1ccc(-c2ccccc2)cc1 (stereo unspecified) | x | x | 1 | x | 28 | x | x | x
NNC(=O)c1cccc(S(=O)(=O)Nc2cc(Cl)ccc2Cl)c1 | -1 | 99 | 0 | -3 | 64* | 11 | 13 | 3
O=C(O)c1ccc([N+](=O)[O-])c(CS(=O)(=O)c2ccccc2)c1 | -2 | 98 | 0 | -1 | 0 | -2 | x | x
O=C(COC(=O)c1ccccc1)Nc1ncc([N+](=O)[O-])s1 | 13 | 87 | 2 | -4 | 60* | 5 | 70* | 37*
CN1OC[C@@H]2CN3C(=NCCc4ccccc4)Sc4ccccc4[C@@H]3C[C@@H]21 | x | x | 0 | x | 0 | x | x | x
Cc1cc(C)c(C)c(S(=O)(=O)N2C(=S)NC(=O)C2CC(C)C)c1C (stereo unspecified) | 2 | 98 | 1 | -3 | 41* | 6 | 31 | 8.0*
CCc1cc(=O)oc2cc(C)c(CN3CCCC3)c(O)c12 | 17 | 102 | 1 | -9 | 36* | 5 | 31 | 13*
CCOC(=O)C1=C(CC)Nc2ccccc2N/C1=N\S(=O)(=O)c1cc(Br)ccc1Br | 2 | 104 | 1 | -2 | 63* | x | 59* | 21*
C=CCN1C(=O)[C@@H](CC(=O)N2CCCCC2)[C@]2(C(=O)OC)CCCCC=C12 | x | x | x | x | 5 | x | x | x
CCN1CCN(Cc2ccc(NC(=O)c3cc(NC(=O)C4=NN(c5ccccc5)C(=O)C4)cc(OC)c3)cc2C(F)(F)F)CC1 | 33* | 107 | 0 | -1 | 38*! | 6 | 33 | 20*
Cc1ccc(S(=O)(=O)N2[C@@H](c3cccc(Cl)c3)C(C(=O)O)=CC[C@H]2c2cccs2)cc1 | 3 | 108 | -1 | 1 | 58* | 8 | 50* | 15*
Cc1cccc(C)c1N=Cc1c(O)n(-c2nccs2)c(=O)c2ccccc12 | 6 | 96 | x | -7 | x | -1 | x | x
N=C1C2=C3Sc4ccccc4N3CCCC2=NN1c1cccc(S(=O)(=O)O)c1 | 1 | 97 | 3 | -4 | 38* | 4 | 47* | 11*
Cc1sc2nc(SCc3ccccc3)n(Cc3ccco3)c(=O)c2c1C | 1 | 96 | 1 | -15 | 5 | -7 | x | x
CC(=O)CNc1ccc(S(=O)(=O)N/N=C/c2ccccc2)cc1 | -1 | 102 | 1 | -8 | 1 | 1 | x | x
CCc1nc2ccc(C(=O)NCCC(C)C)cn2c1N(C)Cc1nccs1 | 1 | x | 2 | -1 | -2 | x | x | x
COc1ccc(C2c3[nH]c4ccccc4c3C[C@H]3C(=O)N(c4ccccc4C(=O)N4CCC[C@H]4C(=O)O)C(=O)N23)cc1 (stereo partly specified) | 7 | 104 | 0 | -9 | 37* | 3 | 51* | 16*
Cc1cccc(NC(=O)CN2C(=O)N/C(=C/c3ccc(C)o3)C2=O)c1 | 2 | 96 | 1 | -9 | 32 | 3 | x | x
N#Cc1c(SCC(=O)Nc2ccc(C(F)(F)F)cc2)sc2c(O)cc(=O)[nH]c12 | 9 | 99 | 2 | 0 | 53* | 7 | 30 | 11*
CCN(CC)N=Nc1ccc(S(=O)(=O)Nc2nc(C)cc(C)n2)cc1 | -3 | 98 | 3 | -4 | 43*! | 0 | 5 | -2
C=CCN1C(=O)[C@@H](CC(=O)NCC23CC4CC(CC(C4)C2)C3)[C@]2(C(=O)OCC)CCCCC/C=C/12 | x | x | x | x | 8 | x | x | x

Bioassay records: PubChem BioAssay, several laboratories
